Source: PubChem BioAssay (NCI)
The panel holds about 79,000 compounds, 15% with a hit somewhere; the sample as a whole holds those more often. Rule as the data show it: active = growth inhibition above about 70%; inactive = the rest.

Legend:
[1] = NCI Yeast Anticancer Drug Screen. Data for the rad50 strain (AID 155);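 also: 0% = growth of vehicle-only cultures of the same strain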; settings: S. cerevisiae rad50 strain growth inhibition; at 50.0 µM; stronger effect = higher value
In short: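 DNA repair mutant yeast, compound exposure, growth read-out; inhibition is taken relative to vehicle.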

[2] = NCI Yeast Anticancer Drug Screen. Data for the mec2-1 strain (AID 157); settings: S. cerevisiae mec2-1 strain, at 50.0 µM, stronger effect = higher value
In short: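 mec2-1 yeast strain, carrying an alteration in DNA damage repair or cell cycle control, was exposed to compounds; growth inhibition was measured relative to vehicle-treated controls.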

[3] = NCI Yeast Anticancer Drug Screen. Data for the sgs1 mgt1 strain (AID 161);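 also: 0% = growth of cultures given vehicle only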; settings: S. cerevisiae sgs1 mgt1 strain, at 50.0 µM, stronger effect = higher value
In short: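 Growth of a repair-deficient yeast mutant was monitored after compound treatment and expressed as inhibition relative to vehicle-treated cultures.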

[4] = NCI Yeast Anticancer Drug Screen. Data for the cln2 rad14 strain (AID 165);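 also: 0% = growth equal to vehicle treated cultures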; settings: S. cerevisiae cln2 rad14 strain, at 50.0 µM, stronger effect = higher value
In short: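 Yeast carrying cln2 and rad14 alterations (cell cycle control and DNA damage repair) were exposed to compounds. Growth inhibition was measured against vehicle-treated controls.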

[5] = NCI Yeast Anticancer Drug Screen. Data for the bub3 strain (AID 167); settings: S. cerevisiae bub3 mutant strain, at 50.0 µM, stronger effect = higher value
In short: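 In this screen, a yeast mutant lacking normal mitotic checkpoint function is challenged with compound. Relative growth versus vehicle gives the inhibition value.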

[6] = NCI Yeast Anticancer Drug Screen. Data for the mlh1 rad18 strain (AID 175); settings: S. cerevisiae mlh1 rad18 strain growth inhibition; at 50.0 µM; stronger effect = higher value
In short: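 Growth inhibition of the yeast strain was measured after compound exposure and expressed relative to vehicle-treated controls. The strain carries defined defects in DNA damage repair.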

Measured: growth inhibition

CC(=O)Nc1ccc2c(c1)C(=O)c1ccccc1-2
inactive: [1] 64.1% | [2] 16.1% | [3] 30.2% | [4] 26.3% | [5] -16.8% | [6] 31.4%

c1ccc(-c2cnc(-c3ccccc3)cn2)cc1
inactive: [1] 1.3% | [2] 10.6% | [3] -6.15% | [4] 41.6% | [5] 6.75% | [6] -15.4%

CC/C=C(C)/C=N\NC(=O)c1ccc[n+](C)c1
inactive: [1] 21.8% | [2] 12.6% | [3] 17.6% | [4] 23.6% | [5] -3.9% | [6] 2.55%

CCc1nc2c(cnn2C)c(=O)n1-c1ccccc1
inactive: [1] -5% | [2] -6.35% | [3] -1.2% | [4] 3.9% | [5] 10.6% | [6] 7.55%

Cc1ccc(C)c2c1CCc1cc3ccccc3nc1-2
inactive: [1] 26.4% | [2] -7.5% | [3] 11.8% | [4] 7.9% | [5] 30.2% | [6] 13.8%

Oc1ccc(Br)cc1C(c1ccc2c(c1)OCO2)N1CCOCC1 (stereo unspecified)
inactive: [1] 8.65% | [2] 14.3% | [3] -7.8% | [4] 14.4% | [5] 1.45% | [6] 15.5%

O=C1OC(=O)c2ccc([N+](=O)[O-])c3c(C(=O)O)ccc1c23
inactive: [1] 5.1% | [2] -19.2% | [3] -22.9% | [4] -1.65% | [5] 2.55% | [6] 2.85%

CN1CCCC(CO)C1 (stereo unspecified)
inactive: [1] -10.8% | [2] -10.2% | [3] -7.65% | [4] 6.95% | [5] 7.75% | [6] -5.3%

Cc1cc(N(CCC#N)CCC#N)ccc1/C=C(\NC(=O)/C=C/c1ccccc1)C(=O)Nc1ccc(Cl)cc1
inactive: [1] -7.1% | [2] -15.1% | [3] 2.2% | [4] 1.7% | [5] 3.9% | [6] -1.65%

Cc1cc2nnnn2c2ccccc12
inactive: [1] -30.1% | [2] -20.6% | [3] -17.1% | [4] -2.35% | [5] -6.8% | [6] -19.8%

COc1ccc(N=Nc2c(C)nn(C(=O)c3ccncc3)c2C)cc1
inactive: [1] -21.9% | [2] -3.75% | [3] 13.4% | [4] -1.2% | [5] 11.4% | [6] -10.1%

CN1C(=O)CC2(C)c3cc(O)cc(Br)c3N(C)C12 (stereo unspecified)
inactive: [1] 6.6% | [2] -10.5% | [3] 8.45% | [4] 10.5% | [5] -6.25% | [6] 17.7%

CC12CCC(/C(=C/N(O)/C=C3\C(=O)C4(C)CCC3C4(C)C)C1=O)C2(C)C
inactive: [1] -17.6% | [2] -11.8% | [3] -30.1% | [4] 1.85% | [5] 6.75% | [6] 0.8%

CCS(=O)CCC(N)C(=O)O (stereo unspecified)
inactive: [1] -9.7% | [2] -20.1% | [3] 1.65% | [4] -19.6% | [5] 5.7% | [6] -3.6%

O=C1CN(c2cccc(Cl)c2)C(=O)CN1NCNN1CC(=O)N(c2cccc(Cl)c2)CC1=O
inactive: [1] -12.8% | [2] -0.1% | [3] 3.9% | [4] 6.65% | [5] -6.8% | [6] 2.75%

c1cc(C[S+]2CCCC2)ccc1C[S+]1CCCC1
inactive: [1] -17.9% | [2] -30.9% | [3] -32% | [4] -21.1% | [5] -12.4% | [6] -22.3%

Cc1cc2c3ccccc3n(C)c2c2c1C(=O)c1ccccc1C2=O
inactive: [1] 15.8% | [2] 28% | [3] 3.3% | [4] 5.45% | [5] 17.4% | [6] 11.2%

Cc1ncc([N+](=O)[O-])n1CCCl
inactive: [1] -1.8% | [2] 12.2% | [3] 3.35% | [4] -27.2% | [5] -0.15% | [6] -4.35%

C/C(C=C(C#N)C#N)=C\c1cccc(F)c1
inactive: [1] 55.7% | [2] 28.3% | [3] 50.6% | [4] 48.1% | [5] 17.5% | [6] 53.8%

O=C(CCCc1ccccn1)c1ccccc1
inactive: [1] 1.8% | [2] 3.85% | [3] 2.5% | [4] 5.35% | [5] -31.6% | [6] -1.45%

O=C1C2=Cc3ccccc3OC2(O)Oc2ccc(O)cc21 (stereo unspecified)
inactive: [1] 8.5% | [2] 6.75% | [3] -6.05% | [4] -2% | [5] -38.6% | [6] -33.5%
